The text below walks through data of PubChem BioAssay (EPA / NIEHS).

SMILES strings stand for the structures. Values joined by “and” are separate entries in the source; they are usually repeats but may differ in a detail not shown here. Equal entries are not always repeated. More than one record can exist for a structure, and the calls need not agree. Active and inactive are the calls of the source. Rule for the calls: active = hit-call score of the fitted dose curve at least 0.9, where 1 is the maximum; inactive = score below 0.9.

Experiment [1] has as its target Transcription factor E2F1 (Homo sapiens) (UniProt Q01094). Put plainly: ATG_E2F_CIS: Attagene CIS-FACTORIAL HepG2 Assay for human E2F Transcription Factor 1 (AID 2282935). The conditions noted are these: HepG2 Attagene cis-reporter, E2F reporter RNA transcripts; actives raise or lower the signal. Put shortly:
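Multiplexed cis-reporter assay: HepG2, transient transfection, 24 h dosing, mRNA quantitation by labeled RT-PCR and CE.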

The nature of experiment [2]: ATG_E_Box_CIS: Attagene CIS-FACTORIAL HepG2 Assay for human Enhancer Box (E-box) (AID 2282936). The conditions noted are these: HepG2 E-box cis-reporter transcription, actives raise or lower the signal. Put shortly:
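Multiplexed CIS reporter system in transiently transfected HepG2 cells measures native transcription factor activity. Reporter RNA after 24 h exposure is profiled by RT-PCR-capillary electrophoresis.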

Experiment [3] can be described thus: ATG_M_61_CIS: Attagene CIS-FACTORIAL HepG2 Assay for M61 Transcription Factor (Internal Marker) (AID 2282937). The conditions noted are these: HepG2 Attagene CIS-FACTORIAL M61 internal marker reporter; actives raise or lower the signal. Put shortly: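 Human liver HepG2, transient MRTU transfection (cis promoter elements), 24 h compound. Total RNA → oligo(dT) RT → PCR → FAM label → HpaI → CE. Internal background marker; bidirectional fitting, DMSO = baseline.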

Experiment [4] can be described thus: ATG_EGR_CIS: Attagene CIS-FACTORIAL HepG2 Assay for human Early Growth Response 1 (EGR1) (AID 2282938). The conditions noted are these: HepG2 Attagene CIS-FACTORIAL EGR reporter mRNA; actives raise or lower the signal. Put shortly: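 Transient transfection of human HepG2 with multiple cis-regulated reporter units, chemical exposure 24 h, total RNA isolated. Reverse transcription, PCR, fluorescent labelling and capillary electrophoresis quantify reporter transcripts; activity fitted bidirectionally against DMSO.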

Experiment [5] in a line: ATG_M_19_CIS: Attagene CIS-FACTORIAL HepG2 Assay for M19 Transcription Factor (Internal Marker) (AID 2282939). The conditions noted are these: HepG2 Attagene CIS-FACTORIAL M19 internal marker reporter; actives raise or lower the signal. In a few lines:
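Readout: fluorescent reporter-transcript fragments by capillary electrophoresis after RT-PCR. Human HepG2 liver cells carried transfected MRTU constructs reporting endogenous transcription-factor activity; exposure 24 h. Gain or loss of signal fitted relative to DMSO.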

The nature of experiment [6]: ATG_ERE_CIS: Attagene CIS-FACTORIAL HepG2 Assay for Estrogen Response Element (ERE) (AID 2282940). The conditions noted are these: HepG2 ERE cis-reporter, Attagene RNA transcript; actives raise or lower the signal. Put shortly:
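Readout: reporter mRNA induction by RT-PCR, FAM-labelled primer extension, HpaI digestion and capillary electrophoresis, 24 h after dosing transfected HepG2 cells. Endogenous transcription factors act on cis-element-regulated reporters. Gain or loss fitted against DMSO.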

Experiment [7] in a line: ATG_Ets_CIS: Attagene CIS-FACTORIAL HepG2 Assay for human Erythroblast Transformation Specific (ETS) (AID 2282941). The conditions noted are these: HepG2 ETS cis-reporter transcription, actives raise or lower the signal. Put shortly:
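Human HepG2 hepatoma cells were transiently transfected with promoter-driven reporter constructs and treated for 24 hours. Reporter transcripts were quantified by RT-PCR with fluorescent primer extension; bidirectional curve fitting used DMSO as reference.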

In experiment [8] the target is Hepatocyte nuclear factor 3-beta (Homo sapiens) (UniProt Q9Y261). Put plainly: ATG_FoxA2_CIS: Attagene CIS-FACTORIAL HepG2 Assay for human Forkhead box A2 (FOXA2) (AID 2282942). The conditions noted are these: HepG2 cis-reporter transcription factor activity, 24 h; actives raise or lower the signal. In a few lines: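 Transient MRTU transfection of HepG2 liver cells; 24 h treatment; total RNA → oligo(dT) RT → PCR → FAM primer extension → HpaI cut → CE. Bidirectional fit vs DMSO.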
Sequence of Hepatocyte nuclear factor 3-beta (Homo sapiens) (Q9Y261 whole entry, looked up): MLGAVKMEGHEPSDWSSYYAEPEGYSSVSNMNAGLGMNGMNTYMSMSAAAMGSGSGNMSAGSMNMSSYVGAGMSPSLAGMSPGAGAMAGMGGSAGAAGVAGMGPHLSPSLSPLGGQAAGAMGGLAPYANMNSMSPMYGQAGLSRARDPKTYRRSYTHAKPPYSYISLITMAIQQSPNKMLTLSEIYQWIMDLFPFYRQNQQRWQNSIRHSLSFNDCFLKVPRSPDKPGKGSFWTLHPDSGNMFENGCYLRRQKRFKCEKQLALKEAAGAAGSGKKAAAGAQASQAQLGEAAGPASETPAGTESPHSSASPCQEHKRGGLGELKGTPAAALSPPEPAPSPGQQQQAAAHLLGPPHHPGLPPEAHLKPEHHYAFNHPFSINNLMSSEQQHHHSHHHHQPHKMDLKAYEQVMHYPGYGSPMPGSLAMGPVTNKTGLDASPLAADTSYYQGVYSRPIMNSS

A short description of experiment [9]: ATG_GATA_CIS: Attagene CIS-FACTORIAL HepG2 Assay for human GATA Binding Protein (AID 2282944). The conditions noted are these: HepG2 GATA cis-element reporter, Attagene multiplex mRNA; actives raise or lower the signal. In a few lines: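 Read-out: fluorescent reporter mRNA fragments resolved by capillary electrophoresis after RT-PCR. Human liver HepG2 cells carried transiently transfected cis-regulated reporter constructs; chemicals incubated 24 h; gain or loss of signal fitted relative to DMSO.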

Experiment [10] can be described thus: ATG_FoxO_CIS: Attagene CIS-FACTORIAL HepG2 Assay for human Forkhead box O (FoxO) (AID 2282943). The conditions noted are these: HepG2 Attagene cis-reporter, FoxO element, mRNA; actives raise or lower the signal. In a few lines: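 Values reflect reporter mRNA induction or loss in HepG2 cells 24 h post-dosing, fitted bidirectionally with DMSO as negative control and baseline. Detection used RT-PCR and fluorescence capillary electrophoresis.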

Sequence of Transcription factor E2F1 (Homo sapiens) (Q01094 whole entry, looked up): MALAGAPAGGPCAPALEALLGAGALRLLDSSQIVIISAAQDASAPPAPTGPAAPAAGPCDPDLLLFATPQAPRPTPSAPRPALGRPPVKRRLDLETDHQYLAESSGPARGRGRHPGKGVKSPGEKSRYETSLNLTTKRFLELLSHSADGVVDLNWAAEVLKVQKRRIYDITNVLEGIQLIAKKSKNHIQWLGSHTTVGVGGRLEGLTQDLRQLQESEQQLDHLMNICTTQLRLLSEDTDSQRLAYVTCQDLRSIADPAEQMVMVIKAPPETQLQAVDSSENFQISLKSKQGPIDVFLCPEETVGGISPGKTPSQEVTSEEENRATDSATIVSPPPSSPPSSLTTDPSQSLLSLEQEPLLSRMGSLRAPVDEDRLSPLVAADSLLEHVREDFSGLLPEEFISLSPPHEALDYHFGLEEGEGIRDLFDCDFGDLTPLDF

In general, AC50 refers to the concentration at which the activity in the assay is half-maximal. For the molecule `CN1CCC[C@H]1c1cccnc1`, the call in [1], in experiment [2], in experiment [3], in experiment [4], in experiment [5] and in experiment [6] was inactive. The outcome in experiment [7], in [8] and in [9] was inactive. Also, in [6], the AC50 is 49.4 µM (active).
As to `OCCC(F)(F)C(F)(F)C(F)(F)C(F)(F)C(F)(F)C(F)(F)C(F)(F)C(F)(F)F`, the result in [1], in experiment [2], in [3], in experiment [5] and in [9] was inactive. In addition, the AC50 in experiment [2] was 261 µM (active); in experiment [4] it was 26.5 µM (active) and 150 µM (active); in [6], 9.11 µM (active) and 8.41 µM (active); in experiment [7], 50.7 µM (active) and 150 µM (active); in experiment [8], 51.9 µM (active) and 235 µM (active).
With `ClC1=C(Cl)C(Cl)(Cl)C(Cl)=C1Cl`, the call in experiment [1], in experiment [2], in [3], in experiment [5], in experiment [6] and in experiment [8] was inactive. In experiment [9], the molecule was classed as inactive. Also, the AC50 in experiment [2] was 6.36 µM (active); in experiment [4], 17.8 µM (active) and 6.6 µM (active); in experiment [7] it was 17.7 µM (active) and 16.2 µM (active).
With `CCCOC(=O)c1ccc(O)cc1`, the outcome in experiment [1], in [2], in experiment [3], in experiment [4], in experiment [5] and in experiment [7] was inactive. The molecule was classed as inactive in [8], in [10] and in [9]. Also, the AC50 is 157 µM (active) in [4]; 6.06 µM (active) and 16 µM (active) in [6].
For `Cc1cc(C)c(O)c(C)c1`, the outcome in experiment [1], in [2], in experiment [3], in [4], in [5] and in [6] was inactive. In addition, the molecule was classed as inactive in [7], in [8], in experiment [10] and in experiment [9].
As for `CC(=O)NC1(c2cccc(F)c2)CCN(CC[C@@]2(c3ccc(Cl)c(Cl)c3)CN(c3ccccc3)C(=O)CO2)CC1`, the molecule was classed as inactive in [1], in [2], in [3], in experiment [5], in experiment [8] and in [10]. Also, the call in [9] was inactive. For the same molecule, the AC50 in experiment [4] is 28.5 µM (active); in [6], 33 µM (active); in experiment [7], 51.9 µM (active).
Turning to `N#C[C@@H]1CC(F)(F)CN1C(=O)CNC1CC2CCC(C1)N2c1ncccn1` (stereo not given in full), the molecule was called inactive in experiment [1], in [2], in experiment [3], in experiment [4], in experiment [5] and in [6]. The molecule was called inactive in [7], in experiment [8], in experiment [10] and in [9].
Regarding `c1ccc2c(c1)ccc1ccccc12`, the call in [1], in [2], in experiment [3], in [4], in experiment [5] and in experiment [6] was inactive. The molecule was called inactive in [7], in experiment [8], in experiment [10] and in experiment [9].
Regarding `O=C(O)Cc1cc(I)c(Oc2cc(I)c(O)c(I)c2)c(I)c1`, the molecule was classed as inactive in experiment [1], in experiment [2], in experiment [3], in experiment [5], in experiment [6] and in [7]. Moreover, the outcome in experiment [8] and in experiment [9] was inactive. In addition, the AC50 is 113 µM (active) in experiment [2]; 22.5 µM (active) and 36.5 µM (active) in [4]; 38.1 µM (active) in experiment [7]; 83.7 µM (active) in [8]; 115 µM (active) in experiment [9].
For the molecule `NCC(F)(F)C(F)(F)C(F)(F)C(F)(F)C(F)(F)C(F)(F)C(F)(F)F`, the outcome in experiment [1], in [2], in [3], in experiment [4], in experiment [5] and in experiment [6] was inactive. Further, the molecule was called inactive in experiment [7], in [8], in experiment [10] and in experiment [9].
On to `O=C(O)c1ccccc1C(c1ccc(O)cc1)c1ccc(O)cc1`, for which the molecule was called inactive in experiment [1], in experiment [2], in [3], in experiment [4], in experiment [5] and in experiment [7]. Further, the molecule was called inactive in experiment [8], in experiment [10] and in [9]. The AC50 in experiment [6] was 62.7 µM (active) [middle of 4 runs].
Regarding `CC[C@H](c1ccc(O)cc1)[C@@H](CC)c1ccc(O)cc1`, the outcome in [1], in experiment [2], in experiment [3], in experiment [4], in [5] and in experiment [7] was inactive. Moreover, the molecule was called inactive in [8] and in experiment [9]. In addition, the AC50 in [4] was 11.1 µM (active); in experiment [6], 1.02 nM (active) and 3.79 nM (active) and 1.01 nM (active).
Consider `C[C@@H]1C[C@H]2[C@@H]3CCC4=CC(=O)C=C[C@]4(C)[C@@]3(F)[C@@H](O)C[C@]2(C)[C@@]1(O)C(=O)COP(=O)(O)O`, for which the molecule was called inactive in [1], in experiment [2], in [3], in experiment [4], in experiment [5] and in experiment [6]. Further, the call in experiment [7], in experiment [8], in experiment [10] and in [9] was inactive.
In the case of `CCCCOCCO`, the call in [1], in experiment [2], in experiment [3], in experiment [4], in experiment [5] and in experiment [7] was inactive. Also, the molecule was called inactive in [8], in experiment [10] and in experiment [9]. Besides, in [6], the AC50 was 134 µM (active).
`CN1CCN(c2ccccc2/C=C2\SCCN(c3ccc(Cl)c(Cl)c3)C2=O)CC1`: the molecule was classed as inactive in [1], in [2], in experiment [3], in experiment [4], in experiment [5] and in [6]. Also, the molecule was classed as inactive in [7], in [8], in [10] and in [9].
With `CCCCCCCCCCCCCCCS(=O)(=O)Oc1ccccc1`, the result in experiment [1], in experiment [2], in experiment [3], in experiment [4], in [5] and in [6] was inactive. Also, the molecule was classed as inactive in [7], in [8], in experiment [10] and in [9].
Consider `CC1=C(/C=C/C(C)=C/C=C/C(C)=C/C(=O)O)C(C)(C)CCC1`, for which the outcome in experiment [1], in experiment [2], in experiment [3], in experiment [4], in experiment [5] and in [6] was inactive. Also, the molecule was classed as inactive in experiment [7], in experiment [8] and in [9]. In addition, the AC50 in [4] is 21.5 µM (active); in experiment [6], 0.112 µM (active).
